Here are results for four molecules from PubChem BioAssay.

“And” between values parts separate entries of the source, which are not always exact repeats. Identical values can stand only once. The source made the active and inactive calls.

A short description of assay [1]: small molecules captured by biotinylated probe aFSTL3 – biochemical, small-molecule microarray, fluorescence 635/667, stem cell growth factor project, primary screen (AID 1064).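 Further: measures binding of the biotinylated anti-FSTL3 antibody to printed compounds.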 The following applies: higher = more signal.
A short description of assay [2]: binders from COS7 lysate, DM2A8 probe, primary screen, torsin A project, cell lysate, small-molecule microarray, fluorescence 635/667 (AID 1065). The following applies: higher = more signal, COS7 lysate expressing mutant human TOR1A.
Assay [3] is described as follows: small molecules captured by biotinylated probe aFGF2 – biochemical, small-molecule microarray, fluorescence 635/667, stem cell growth factor project, primary screen (AID 1067).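 Further: measures binding of biotinylated aFGF2 protein to printed compounds on slides; z-score merges feature fluorescence and signal-to-noise across triplicate slides.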 The conditions noted are these: higher = more signal.
A short description of assay [4]: small molecules captured by biotinylated probe aFGF10 – biochemical, small-molecule microarray, fluorescence 635/667, stem cell growth factor project, primary screen (AID 1071).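 Further: score merges 667 nm spot intensity and signal to noise from triplicate slides.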 The following applies: higher = more signal.
Assay [5] addresses Neurogenic locus notch homolog protein 2 (Homo sapiens) (UniProt Q04721). Nature of the assay: small molecules binding Notch2 protein – biochemical, small-molecule microarray, 635 nm fluorescence, stem cell growth factors, primary screen (AID 1073). The conditions noted are these: higher = more signal.
Assay [6] addresses Pro-neuregulin-1, membrane-bound isoform (Homo sapiens) (UniProt Q02297). Nature of the assay: small molecules binding neuregulin-1 protein – biochemical, small-molecule microarray, fluorescence 635/667, psychiatric disease protein project, primary screen (AID 1075).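 Further: score combines 667 nm spot fluorescence with signal to noise.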 The conditions noted are these: NRG1 binding, 635 nm fluorescence, higher = more signal.
Assay [7] deals with Neuregulin-1 EGF-like domain. Nature of the assay: small molecules binding NRG1 EGF domain – biochemical, small-molecule microarray, 635 nm fluorescence, primary screen (AID 1081).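 Further: binding of the protein to compounds printed on small-molecule microarray slides.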 The following applies: higher = more signal.
Assay [8] can be described thus: FRG1 expression reporter modulators in myotubes – cell-based, C2C12 myotubes, firefly/Renilla luciferase, luminescence, FRG1 inhibition for FSHD, primary screen (AID 1084). The following applies: FRG1 promoter luciferase, higher = more signal, called active from +8 up or from −8 down.
A short description of assay [9]: small molecules captured by biotinylated probe aFST – biochemical, small-molecule microarray, fluorescence 635/667, stem cell growth factor project, primary screen (AID 1086).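 Further: score merges 667 nm fluorescence with signal-to-noise of each printed compound spot.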 The conditions noted are these: higher = more signal.
A short description of assay [10]: binders of probe aHhip on microarray, primary screen, stem cell growth factor project, biochemical, small-molecule microarray, fluorescence 635/667 (AID 1087).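 Further: score merges spot fluorescence at 667nm with spot signal to noise ratio.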 The conditions noted are these: higher = more signal.
For assay [11], the system named is PRMT1 (protein arginine N-methyltransferase 1). In words: small molecules binding arginine methyltransferase PRMT1 – biochemical, small-molecule microarray, 635 nm fluorescence, primary screen (AID 1088).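 Further: binding of Prmt1 protein to compounds spotted on small-molecule microarray slides.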 The conditions noted are these: higher = more signal.
A short description of assay [12]: growth effects on S. cerevisiae YJM789 – YJM789 clinical isolate, OD600, 24 h, basal, primary screen (AID 1089).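 Further: growth of clinical yeast isolate S. cerevisiae YJM 789 seeded 1000 cells per well; test concentration not given here.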 The conditions noted are these: higher = more signal, called active from +8 up or from −8 down.
The nature of assay [13]: S. pombe growth modifiers, basal conditions – strain 972, OD600, 24 h, no modulator, primary screen (AID 1090).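 Further: basal condition with compound alone and no growth modifier present; test concentration not given here.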 The conditions noted are these: S. pombe 972 growth, higher = more signal, called active from +8 up or from −8 down.
Assay [14] in a line: budding yeast growth modifiers under rapamycin – strain BY4716, OD600, 96 h, primary screen (AID 1091). Further: test concentration not given here. The following applies: S. cerevisiae BY4716 + rapamycin, higher = more signal, called active from +8 up or from −8 down.
Assay [15] concerns the target Torsin-1A-interacting protein 2 (Homo sapiens) (UniProt Q8NFQ8). Nature of the assay: small molecules binding lysate-expressed LULL1 – cell lysate, human LULL1 lysate, 635/667 nm fluorescence, primary screen (AID 1092).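 Further: probe is lysate of COS7 cells overexpressing human LULL1; score merges per-feature 667 nm fluorescence with signal-to-noise.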 The following applies: small-molecule microarray, hLULL1 lysate binding, 635 nm fluorescence; higher = more signal.
A short description of assay [16]: optical density change of DRC41 E. coli – strain DRC41, OD650, 24 h, E. coli filamentation project, primary screen (AID 1093).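 Further: MC1000 strain lacking acrAB efflux and sulA so SOS filamentation is blocked; test concentration not given here.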 The following applies: E. coli DRC41 growth, higher = more signal, called active from +8 up or from −8 down.
A short description of assay [17]: probe aLefty2 binding to arrayed compounds – biochemical, biotinylated probe, 635/667 nm fluorescence, primary screen (AID 1094).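 Further: score merges spot fluorescence near 667 nm with spot signal-to-noise ratio.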 The following applies: small-molecule microarray, higher = more signal.
Assay [18] has as its system Noggin (protein binding on small-molecule microarray). Nature of the assay: small molecules binding Noggin protein – biochemical, 635/667 nm fluorescence, primary screen (AID 1095).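 Further: score merges 667 nm feature fluorescence with signal to noise over triplicate slides.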 The following applies: 635 nm fluorescence, higher = more signal.
For assay [19], the target named is Neurogenic locus notch homolog protein 3 (Homo sapiens) (UniProt Q9UM47). Nature of the assay: small molecules binding NOTCH3 protein – biochemical, 635/667 nm fluorescence, primary screen (AID 1096). The conditions noted are these: small-molecule microarray, 635 nm fluorescence, higher = more signal.
Assay [20] is described as follows: probe aEGFR binding to arrayed compounds – biochemical, biotinylated probe, 635/667 nm fluorescence, primary screen (AID 1097).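 Further: probe is a biotinylated anti-EGFR antibody binding compounds printed on slides; score combines fluorescence near 667 nm and signal to noise of each spot.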 The conditions noted are these: small-molecule microarray, higher = more signal.

Sequence of Neurogenic locus notch homolog protein 2 (Homo sapiens) (Q04721 whole entry, looked up, canonical isoform): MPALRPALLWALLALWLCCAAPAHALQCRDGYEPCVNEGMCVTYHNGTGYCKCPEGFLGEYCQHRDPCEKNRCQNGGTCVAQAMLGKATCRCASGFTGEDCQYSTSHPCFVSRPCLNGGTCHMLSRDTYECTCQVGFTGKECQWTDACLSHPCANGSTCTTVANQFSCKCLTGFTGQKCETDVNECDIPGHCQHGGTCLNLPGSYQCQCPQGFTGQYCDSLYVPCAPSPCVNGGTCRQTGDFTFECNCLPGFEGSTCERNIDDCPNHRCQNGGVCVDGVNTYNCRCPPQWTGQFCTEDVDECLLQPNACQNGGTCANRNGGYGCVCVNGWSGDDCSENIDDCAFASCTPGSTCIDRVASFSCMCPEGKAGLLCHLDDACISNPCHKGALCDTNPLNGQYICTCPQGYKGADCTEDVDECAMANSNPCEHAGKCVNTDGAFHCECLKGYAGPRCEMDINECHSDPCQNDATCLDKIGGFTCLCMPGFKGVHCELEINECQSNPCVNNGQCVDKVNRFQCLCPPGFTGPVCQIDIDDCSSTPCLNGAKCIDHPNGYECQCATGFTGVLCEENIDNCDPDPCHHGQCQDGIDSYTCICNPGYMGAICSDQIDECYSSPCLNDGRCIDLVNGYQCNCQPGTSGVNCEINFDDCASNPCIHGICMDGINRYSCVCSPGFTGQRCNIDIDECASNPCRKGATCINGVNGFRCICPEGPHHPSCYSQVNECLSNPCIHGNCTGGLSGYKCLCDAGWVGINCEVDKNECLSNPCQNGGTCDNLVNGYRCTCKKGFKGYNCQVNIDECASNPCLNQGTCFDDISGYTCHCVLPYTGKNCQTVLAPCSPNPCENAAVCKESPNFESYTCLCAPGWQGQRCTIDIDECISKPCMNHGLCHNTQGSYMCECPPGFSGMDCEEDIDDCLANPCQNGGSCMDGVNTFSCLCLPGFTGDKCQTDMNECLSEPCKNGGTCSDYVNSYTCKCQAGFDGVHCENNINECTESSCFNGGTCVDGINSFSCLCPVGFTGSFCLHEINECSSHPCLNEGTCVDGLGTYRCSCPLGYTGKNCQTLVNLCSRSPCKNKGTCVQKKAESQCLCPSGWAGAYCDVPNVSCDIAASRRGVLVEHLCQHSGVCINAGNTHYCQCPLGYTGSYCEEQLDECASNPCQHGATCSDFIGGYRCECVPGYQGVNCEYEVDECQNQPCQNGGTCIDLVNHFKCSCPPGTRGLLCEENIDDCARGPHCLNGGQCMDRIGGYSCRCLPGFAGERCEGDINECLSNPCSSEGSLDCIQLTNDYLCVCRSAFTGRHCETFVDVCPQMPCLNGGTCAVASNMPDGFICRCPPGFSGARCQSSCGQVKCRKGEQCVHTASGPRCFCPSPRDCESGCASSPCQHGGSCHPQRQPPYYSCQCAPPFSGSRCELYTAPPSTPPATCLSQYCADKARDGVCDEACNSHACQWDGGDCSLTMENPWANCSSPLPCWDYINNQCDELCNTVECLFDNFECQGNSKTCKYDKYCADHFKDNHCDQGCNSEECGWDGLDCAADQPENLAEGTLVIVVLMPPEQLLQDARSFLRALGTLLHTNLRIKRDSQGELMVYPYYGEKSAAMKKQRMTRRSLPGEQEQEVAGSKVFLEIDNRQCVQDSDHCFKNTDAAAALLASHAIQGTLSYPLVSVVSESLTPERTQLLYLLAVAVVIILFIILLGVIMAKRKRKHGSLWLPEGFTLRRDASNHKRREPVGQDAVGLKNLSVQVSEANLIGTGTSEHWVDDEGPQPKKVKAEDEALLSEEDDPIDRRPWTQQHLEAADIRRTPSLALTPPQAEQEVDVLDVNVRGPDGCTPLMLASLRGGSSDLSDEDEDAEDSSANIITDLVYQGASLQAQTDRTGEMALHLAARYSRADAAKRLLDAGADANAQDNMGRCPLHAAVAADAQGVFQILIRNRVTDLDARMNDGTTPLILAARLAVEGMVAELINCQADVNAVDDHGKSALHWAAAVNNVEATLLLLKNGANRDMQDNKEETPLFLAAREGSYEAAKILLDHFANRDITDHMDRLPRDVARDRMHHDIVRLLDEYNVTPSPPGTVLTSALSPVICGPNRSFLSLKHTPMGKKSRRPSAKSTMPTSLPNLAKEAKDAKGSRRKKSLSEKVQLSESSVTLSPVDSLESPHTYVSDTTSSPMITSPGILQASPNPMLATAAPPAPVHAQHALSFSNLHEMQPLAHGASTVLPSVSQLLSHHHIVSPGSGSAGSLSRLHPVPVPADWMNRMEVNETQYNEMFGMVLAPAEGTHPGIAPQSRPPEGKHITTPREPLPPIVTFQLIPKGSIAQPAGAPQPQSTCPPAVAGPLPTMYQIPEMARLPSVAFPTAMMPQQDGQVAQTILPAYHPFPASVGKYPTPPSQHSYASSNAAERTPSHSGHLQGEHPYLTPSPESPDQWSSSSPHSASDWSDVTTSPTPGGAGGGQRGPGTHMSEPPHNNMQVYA
Sequence of Neurogenic locus notch homolog protein 3 (Homo sapiens) (Q9UM47 whole entry, looked up): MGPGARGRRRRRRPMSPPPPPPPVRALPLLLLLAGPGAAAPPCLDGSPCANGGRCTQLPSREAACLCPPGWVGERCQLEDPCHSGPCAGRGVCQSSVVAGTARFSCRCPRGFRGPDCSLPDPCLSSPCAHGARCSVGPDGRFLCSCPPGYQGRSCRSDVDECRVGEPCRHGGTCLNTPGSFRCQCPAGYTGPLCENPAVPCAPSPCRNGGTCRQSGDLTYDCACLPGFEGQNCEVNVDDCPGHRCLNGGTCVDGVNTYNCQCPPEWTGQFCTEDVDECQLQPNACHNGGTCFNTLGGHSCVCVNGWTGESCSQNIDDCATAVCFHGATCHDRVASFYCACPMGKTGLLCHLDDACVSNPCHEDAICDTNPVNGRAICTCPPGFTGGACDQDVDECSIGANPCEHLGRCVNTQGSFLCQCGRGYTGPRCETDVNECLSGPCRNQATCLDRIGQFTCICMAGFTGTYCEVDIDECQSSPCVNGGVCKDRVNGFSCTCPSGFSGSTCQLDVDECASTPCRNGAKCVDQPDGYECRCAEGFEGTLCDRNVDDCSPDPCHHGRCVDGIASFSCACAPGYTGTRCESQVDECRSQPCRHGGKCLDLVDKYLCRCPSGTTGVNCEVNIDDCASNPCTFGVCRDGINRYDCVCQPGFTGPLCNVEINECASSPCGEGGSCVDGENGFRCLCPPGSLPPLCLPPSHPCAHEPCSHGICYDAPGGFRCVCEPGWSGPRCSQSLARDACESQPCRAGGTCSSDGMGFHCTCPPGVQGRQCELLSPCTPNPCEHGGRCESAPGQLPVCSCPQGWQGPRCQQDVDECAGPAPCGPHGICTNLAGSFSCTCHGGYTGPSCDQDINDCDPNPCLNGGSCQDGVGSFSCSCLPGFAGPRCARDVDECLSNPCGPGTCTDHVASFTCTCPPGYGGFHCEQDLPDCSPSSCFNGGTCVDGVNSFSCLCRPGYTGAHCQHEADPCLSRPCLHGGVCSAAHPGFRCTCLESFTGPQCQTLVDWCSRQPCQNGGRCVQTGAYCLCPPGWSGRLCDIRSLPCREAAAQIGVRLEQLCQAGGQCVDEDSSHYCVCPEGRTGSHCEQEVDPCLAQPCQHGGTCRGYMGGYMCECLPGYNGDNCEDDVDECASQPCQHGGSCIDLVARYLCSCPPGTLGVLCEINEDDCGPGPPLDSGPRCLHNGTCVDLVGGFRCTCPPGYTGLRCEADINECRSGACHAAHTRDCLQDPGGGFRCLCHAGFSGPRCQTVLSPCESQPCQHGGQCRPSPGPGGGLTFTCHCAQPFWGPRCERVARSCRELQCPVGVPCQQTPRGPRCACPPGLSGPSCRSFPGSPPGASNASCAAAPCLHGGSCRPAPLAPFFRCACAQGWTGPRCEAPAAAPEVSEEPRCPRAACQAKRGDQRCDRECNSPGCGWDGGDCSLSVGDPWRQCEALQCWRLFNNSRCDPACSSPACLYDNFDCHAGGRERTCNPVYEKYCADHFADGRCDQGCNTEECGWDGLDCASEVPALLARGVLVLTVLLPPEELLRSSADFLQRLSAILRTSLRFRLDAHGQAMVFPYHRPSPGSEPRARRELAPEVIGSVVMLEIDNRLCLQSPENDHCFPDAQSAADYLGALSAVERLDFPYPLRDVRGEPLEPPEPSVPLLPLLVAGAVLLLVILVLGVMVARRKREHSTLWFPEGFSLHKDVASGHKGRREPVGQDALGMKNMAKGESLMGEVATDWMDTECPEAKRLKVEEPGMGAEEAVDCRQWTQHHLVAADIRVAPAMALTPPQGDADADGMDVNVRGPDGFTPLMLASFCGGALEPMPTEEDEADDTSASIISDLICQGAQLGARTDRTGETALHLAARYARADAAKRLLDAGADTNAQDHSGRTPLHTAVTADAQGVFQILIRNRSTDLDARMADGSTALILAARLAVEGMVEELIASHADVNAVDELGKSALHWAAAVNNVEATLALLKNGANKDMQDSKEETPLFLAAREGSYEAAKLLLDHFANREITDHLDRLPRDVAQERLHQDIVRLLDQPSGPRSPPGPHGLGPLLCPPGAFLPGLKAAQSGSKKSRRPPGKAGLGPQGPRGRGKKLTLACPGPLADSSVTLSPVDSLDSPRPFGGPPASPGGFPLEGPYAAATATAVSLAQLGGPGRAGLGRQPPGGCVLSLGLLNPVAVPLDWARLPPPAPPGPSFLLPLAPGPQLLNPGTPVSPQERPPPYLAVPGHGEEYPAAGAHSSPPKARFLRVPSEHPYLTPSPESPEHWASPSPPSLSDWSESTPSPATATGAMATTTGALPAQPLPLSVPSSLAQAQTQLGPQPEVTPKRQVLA

With `CO[C@@H]1COC(=O)CC=C[C@H](C)[C@@H](NS(=O)(=O)c2ccc(C)cc2)COC(=O)CC=C[C@@H]1C`, the composite z-score is -0.226 and -0.425 in assay [1]; 0.711 and 1.44 in assay [2]; -0.234 and -0.127 in assay [3]; 0.433 and -0.153 in [4]; 0.671 and -0.333 in [5]; 0.0292 and -0.476 in assay [6]. The composite z-score was 0.628 and 0.956 in assay [7]; 0.0151 and 0.106 in [9]; 0.113 and -0.0391 in assay [10]; 1.16 and 1.54 in assay [11]; 0.633 and -0.853 in assay [15]; -0.0785 and -0.186 in [17]. In addition, the composite z-score in assay [18] is 1.27 and 1.31; in assay [19], 0.634 and 0.525; in [20], -0.115 and 0.0097. Also, the z-score in [8] was 0.994 (inactive) and 0.445 (inactive); in assay [12], 0.403 (inactive) and -0.552 (inactive); in assay [13], -0.733 (inactive) and -0.194 (inactive); in assay [14] it was 0.62 (inactive) and -1.52 (inactive); in assay [16], 0.56 (inactive) and 0.132 (inactive).

Turning to `CCOC(=O)NN=C1C[C@@H](O)[C@@H](O)[C@@H]2[C@@H]3C(=O)N(Cc4ccc5c(c4)OCO5)C(=O)[C@@H]3CC[C@@H]12`, the composite z-score in assay [1] is -0.441; in assay [2], 0.16; in [3] it was -0.121; in [4], 0.505; in assay [5], 0.34; in assay [6], 0.416. The composite z-score is 0.858 in assay [7]; 0.16 in assay [9]; 0.007 in assay [10]; 0.365 in [11]; 2.14 in assay [15]; -0.148 in assay [17]. In addition, the figures for the composite z-score in assay [18], in assay [19] and in assay [20] were 0.0857, -0.209 and -0.148, respectively. Moreover, the z-score in assay [8] was -0.544 (inactive); in assay [12] it was 0.282 (inactive); in [13], -0.117 (inactive); in [14], -0.135 (inactive); in assay [16] it was 0.234 (inactive).

For `C[N+](C)(C)CCCCCCNC(=O)[C@H]1C[C@H]2C(=O)N[C@@H](CCCC[N+](C)(C)C)C(=O)N2[C@H]1c1ccc(O)cc1`, the composite z-score is 0.267 and 0.341 in assay [1]; 0.137 and 0.115 in [2]; -0.106 and -0.158 in [3]; 0.105 and 0.129 in [4]; -0.2 and -0.619 in assay [5]; -0.0293 and -0.0659 in assay [6]. Besides, the composite z-score in [7] is 1.07 and 1.41; in [9], -0.15 and -0.508; in assay [10] it was -0.0994 and 0.2; in assay [11] it was 0.258 and -0.147; in assay [15] it was 0.106 and 0.967; in assay [17], -0.0322 and -0.0179. Also, the composite z-score in [18] is 0.938 and 0.161; in assay [19] it was -0.275 and -0.316; in [20] it was -0.151 and -0.236. Further, the z-score was 0.996 (inactive) and -0.0859 (inactive) in assay [8]; 0.166 (inactive) and 0.547 (inactive) in [12]; 0.268 (inactive) and -0.656 (inactive) in [13]; 0.122 (inactive) and 0.411 (inactive) in [14]; 0.595 (inactive) and -0.0409 (inactive) in assay [16].

Take `CC(C)=CCCC(C)=CCON=C1C[C@@H](O)[C@@H](O)[C@@H]2[C@@H]3C(=O)N([C@@H](C)c4ccccc4)C(=O)[C@@H]3CC[C@H]12`: the composite z-score in assay [1] was -0.372; in assay [2] it was 0.384; in assay [3], -0.044; in assay [4], 0.573; in assay [5], 0.744; in assay [6], 1.13. Further, the composite z-score in assay [7] is 0.751; in [9], 0.503; in assay [10], 0.0627; in [11], 1.13; in assay [15] it was 2.28; in assay [17] it was -0.0991. The composite z-score in assay [18] is 0.454; in assay [19], 0.492; in assay [20], -0.162. In addition, the z-score was -0.763 (inactive) in assay [8]; -1.23 (inactive) in assay [12]; -0.846 (inactive) in assay [13]; -0.989 (inactive) in [14]; -1.39 (inactive) in assay [16].
